Experiments:
Test in all cases: protein-binding microarray (PBM); PBM: ~300 nM protein, 6 mM HEPES pH 7.8, 80 mM KCl, 0.5 mM EDTA, 0.5 mM EGTA, 6% glycerol, 35 ng/ul poly-dIdC, 1% milk, 1 h, room temperature; Ap Aiptasia and Nv Nematostella (sea anemones) / Co Capsaspora / Aq Amphimedon (sponge) / Dm Drosophila / Hu human; RHD is the Rel homology domain; high values mean tight binding
Settings in all cases: dsDNA, one strand shown
GST-Ap-NF-kB RHD = target: T1, GST-Ap-NF-kB RHD (Exaiptasia pallida (Aiptasia), UniProt A0A913YAJ5 2-422)
T1 sequence: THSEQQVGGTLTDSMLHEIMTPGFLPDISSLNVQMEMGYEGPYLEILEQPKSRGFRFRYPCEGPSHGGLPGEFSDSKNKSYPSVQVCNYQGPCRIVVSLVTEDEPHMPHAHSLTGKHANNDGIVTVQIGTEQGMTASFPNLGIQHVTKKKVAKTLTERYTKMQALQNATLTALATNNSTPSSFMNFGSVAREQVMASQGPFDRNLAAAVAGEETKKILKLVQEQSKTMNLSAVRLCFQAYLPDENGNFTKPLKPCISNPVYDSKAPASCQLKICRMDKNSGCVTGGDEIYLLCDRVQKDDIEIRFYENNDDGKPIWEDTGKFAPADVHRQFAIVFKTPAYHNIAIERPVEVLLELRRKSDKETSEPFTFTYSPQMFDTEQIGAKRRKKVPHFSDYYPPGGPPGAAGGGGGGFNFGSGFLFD

[1] = target: T2, GST-Nv-NF-kB (Cys allele) (Nematostella vectensis, UniProt E5G601 2-411)
T2 sequence: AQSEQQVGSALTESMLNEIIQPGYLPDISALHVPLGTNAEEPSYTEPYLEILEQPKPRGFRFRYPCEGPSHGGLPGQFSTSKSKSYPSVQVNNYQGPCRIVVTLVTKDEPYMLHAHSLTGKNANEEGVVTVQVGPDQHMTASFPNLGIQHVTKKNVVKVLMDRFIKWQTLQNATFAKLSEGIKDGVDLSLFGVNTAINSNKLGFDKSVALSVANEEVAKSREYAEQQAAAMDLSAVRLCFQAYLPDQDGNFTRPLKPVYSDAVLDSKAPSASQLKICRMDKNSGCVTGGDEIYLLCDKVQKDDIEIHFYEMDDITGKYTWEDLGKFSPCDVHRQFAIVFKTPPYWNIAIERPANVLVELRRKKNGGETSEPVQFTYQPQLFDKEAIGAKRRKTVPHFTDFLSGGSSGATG

GST-Dm-Relish = target: T3, GST-Dm-Relish (Drosophila melanogaster, UniProt Q94527 99-473)
T3 sequence: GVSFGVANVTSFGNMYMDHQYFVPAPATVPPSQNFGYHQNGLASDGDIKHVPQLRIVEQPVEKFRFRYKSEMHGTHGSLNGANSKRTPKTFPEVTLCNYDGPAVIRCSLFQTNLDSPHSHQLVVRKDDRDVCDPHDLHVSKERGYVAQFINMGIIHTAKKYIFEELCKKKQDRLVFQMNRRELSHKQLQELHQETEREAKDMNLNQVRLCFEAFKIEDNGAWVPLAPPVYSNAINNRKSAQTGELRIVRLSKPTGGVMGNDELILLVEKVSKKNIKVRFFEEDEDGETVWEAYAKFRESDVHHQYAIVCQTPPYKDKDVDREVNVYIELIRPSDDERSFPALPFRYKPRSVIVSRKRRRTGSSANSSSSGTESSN

GST-Aq-NF-kB = target: T4, GST-Aq-NF-kB (Amphimedon queenslandica, UniProt A9Y5G7 2-389)
T4 sequence: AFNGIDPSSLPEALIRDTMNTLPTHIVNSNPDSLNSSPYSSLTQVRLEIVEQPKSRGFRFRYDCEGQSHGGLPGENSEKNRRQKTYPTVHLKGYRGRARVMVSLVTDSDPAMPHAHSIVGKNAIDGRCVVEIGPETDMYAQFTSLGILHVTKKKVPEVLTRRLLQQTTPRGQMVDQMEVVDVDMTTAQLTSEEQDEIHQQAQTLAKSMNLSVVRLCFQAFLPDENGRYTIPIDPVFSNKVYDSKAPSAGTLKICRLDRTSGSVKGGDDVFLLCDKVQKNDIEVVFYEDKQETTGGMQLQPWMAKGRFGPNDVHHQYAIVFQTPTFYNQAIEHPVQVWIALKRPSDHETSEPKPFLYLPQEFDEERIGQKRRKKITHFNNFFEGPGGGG

Row | Sequence | binding signal (GST-Ap-NF-kB RHD) | binding signal [1] | binding signal (GST-Dm-Relish) | binding signal (GST-Aq-NF-kB)
1 | CCGATTAACATCAGGAAACTACCTGATGTTAATCGGGTCTTGATTCGCTTGACGCTGCTG | 1.63 z-score | 2.51 z-score | 4.48 z-score | 4.72 z-score
2 | CCGATTAACATCAGGAATCCCACTGATGTTAATCGGGTCTTGATTCGCTTGACGCTGCTG | 1.73 z-score | 1.37 z-score | 8.1 z-score | 1.75 z-score
3 | CCGATTAACATCACGGAAGTCCCTGATGTTAATCGGGTCTTGATTCGCTTGACGCTGCTG | 5.31 z-score | 5.39 z-score | 6.53 z-score | 5.41 z-score

Reference: article PMC5700166
